Data reported in article PMC11006913.

Target: HOXC9 (Homo sapiens, UniProt P31274 178-260, K195R)
Test: PBM; 200 nM protein, PBS
Details: dsDNA, one strand shown

HOXC9 (Homo sapiens, UniProt P31274 178-260, K195R), sequence (P31274 178-260 K195R): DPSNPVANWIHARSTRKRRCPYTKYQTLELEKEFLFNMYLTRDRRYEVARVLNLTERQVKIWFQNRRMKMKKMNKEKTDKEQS

Sequence | binding signal
CGGGAGCC | 9.62 upbm affinity estimate (log intensity, higher = more binding, comparable within an allelic series)
ATATTGCA | 11.2 upbm affinity estimate (log intensity, higher = more binding, comparable within an allelic series)
GGGCACGA | 9.75 upbm affinity estimate (log intensity, higher = more binding, comparable within an allelic series)
GAGATAAA | 11.1 upbm affinity estimate (log intensity, higher = more binding, comparable within an allelic series)
GCCCCAGC | 9.66 upbm affinity estimate (log intensity, higher = more binding, comparable within an allelic series)
ACTAAATA | 11.6 upbm affinity estimate (log intensity, higher = more binding, comparable within an allelic series)
CTGGACGC | 9.6 upbm affinity estimate (log intensity, higher = more binding, comparable within an allelic series)
ATCTTTAA | 11.4 upbm affinity estimate (log intensity, higher = more binding, comparable within an allelic series)
CGCATTTA | 11.1 upbm affinity estimate (log intensity, higher = more binding, comparable within an allelic series)
AGCCCGGC | 9.63 upbm affinity estimate (log intensity, higher = more binding, comparable within an allelic series)
CTGTTATA | 11.5 upbm affinity estimate (log intensity, higher = more binding, comparable within an allelic series)
ATGAACTA | 10.9 upbm affinity estimate (log intensity, higher = more binding, comparable within an allelic series)
AGTATAAC | 11 upbm affinity estimate (log intensity, higher = more binding, comparable within an allelic series)
CGGTCCAG | 9.64 upbm affinity estimate (log intensity, higher = more binding, comparable within an allelic series)
CGTAAAGA | 11.1 upbm affinity estimate (log intensity, higher = more binding, comparable within an allelic series)
ATTTAACA | 11.6 upbm affinity estimate (log intensity, higher = more binding, comparable within an allelic series)
ATTATCGG | 11.3 upbm affinity estimate (log intensity, higher = more binding, comparable within an allelic series)
CCCCAGGG | 9.62 upbm affinity estimate (log intensity, higher = more binding, comparable within an allelic series)
TAAGAATA | 10.9 upbm affinity estimate (log intensity, higher = more binding, comparable within an allelic series)
CATTTAGA | 11.1 upbm affinity estimate (log intensity, higher = more binding, comparable within an allelic series)

Sequence | binding signal
TAAAGTGA | 11.3 upbm affinity estimate (log intensity, higher = more binding, comparable within an allelic series)
CGTTAAAG | 11.3 upbm affinity estimate (log intensity, higher = more binding, comparable within an allelic series)
AGTATTAT | 11.6 upbm affinity estimate (log intensity, higher = more binding, comparable within an allelic series)
ATTGTATG | 11.1 upbm affinity estimate (log intensity, higher = more binding, comparable within an allelic series)
AGGACGTG | 9.73 upbm affinity estimate (log intensity, higher = more binding, comparable within an allelic series)
CACCATTA | 11.9 upbm affinity estimate (log intensity, higher = more binding, comparable within an allelic series)
AGCCGACC | 9.56 upbm affinity estimate (log intensity, higher = more binding, comparable within an allelic series)
TTATACAA | 11.1 upbm affinity estimate (log intensity, higher = more binding, comparable within an allelic series)
AGGGACCC | 9.58 upbm affinity estimate (log intensity, higher = more binding, comparable within an allelic series)
AGACCAGG | 9.63 upbm affinity estimate (log intensity, higher = more binding, comparable within an allelic series)
AGGCTCCC | 9.39 upbm affinity estimate (log intensity, higher = more binding, comparable within an allelic series)
TTCATAAA | 11.7 upbm affinity estimate (log intensity, higher = more binding, comparable within an allelic series)
GGGGGGCA | 9.42 upbm affinity estimate (log intensity, higher = more binding, comparable within an allelic series)
CGGTGCCA | 9.43 upbm affinity estimate (log intensity, higher = more binding, comparable within an allelic series)
GGGCCCCC | 9.38 upbm affinity estimate (log intensity, higher = more binding, comparable within an allelic series)
ATCTACTA | 11 upbm affinity estimate (log intensity, higher = more binding, comparable within an allelic series)
ATATGAAA | 11.4 upbm affinity estimate (log intensity, higher = more binding, comparable within an allelic series)
CCTAGACG | 9.79 upbm affinity estimate (log intensity, higher = more binding, comparable within an allelic series)
CCTCCAGG | 9.43 upbm affinity estimate (log intensity, higher = more binding, comparable within an allelic series)
CCGTTATA | 11.3 upbm affinity estimate (log intensity, higher = more binding, comparable within an allelic series)

Target: HOXC9 (Homo sapiens, UniProt P31274 178-260)
Test: PBM; 200 nM protein, PBS
Details: dsDNA, one strand shown

HOXC9 (Homo sapiens, UniProt P31274 178-260), sequence (P31274 178-260): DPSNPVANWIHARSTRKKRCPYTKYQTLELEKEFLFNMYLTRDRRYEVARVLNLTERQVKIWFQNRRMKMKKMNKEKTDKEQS

Sequence | binding signal
CGGGAGCC | 9.73 upbm affinity estimate (log intensity, higher = more binding, comparable within an allelic series)
ATATTGCA | 11.2 upbm affinity estimate (log intensity, higher = more binding, comparable within an allelic series)
GGGCACGA | 9.85 upbm affinity estimate (log intensity, higher = more binding, comparable within an allelic series)
GAGATAAA | 11.1 upbm affinity estimate (log intensity, higher = more binding, comparable within an allelic series)
GCCCCAGC | 9.84 upbm affinity estimate (log intensity, higher = more binding, comparable within an allelic series)
ACTAAATA | 11.5 upbm affinity estimate (log intensity, higher = more binding, comparable within an allelic series)
CTGGACGC | 9.69 upbm affinity estimate (log intensity, higher = more binding, comparable within an allelic series)
ATCTTTAA | 11.3 upbm affinity estimate (log intensity, higher = more binding, comparable within an allelic series)
CGCATTTA | 11.2 upbm affinity estimate (log intensity, higher = more binding, comparable within an allelic series)
AGCCCGGC | 9.75 upbm affinity estimate (log intensity, higher = more binding, comparable within an allelic series)
CTGTTATA | 11.5 upbm affinity estimate (log intensity, higher = more binding, comparable within an allelic series)
ATGAACTA | 10.9 upbm affinity estimate (log intensity, higher = more binding, comparable within an allelic series)
AGTATAAC | 11 upbm affinity estimate (log intensity, higher = more binding, comparable within an allelic series)
CGGTCCAG | 9.66 upbm affinity estimate (log intensity, higher = more binding, comparable within an allelic series)
CGTAAAGA | 11.2 upbm affinity estimate (log intensity, higher = more binding, comparable within an allelic series)
ATTTAACA | 11.6 upbm affinity estimate (log intensity, higher = more binding, comparable within an allelic series)
ATTATCGG | 11.5 upbm affinity estimate (log intensity, higher = more binding, comparable within an allelic series)
CCCCAGGG | 9.8 upbm affinity estimate (log intensity, higher = more binding, comparable within an allelic series)
TAAGAATA | 10.8 upbm affinity estimate (log intensity, higher = more binding, comparable within an allelic series)
CATTTAGA | 11.1 upbm affinity estimate (log intensity, higher = more binding, comparable within an allelic series)

Sequence | binding signal
TAAAGTGA | 11.4 upbm affinity estimate (log intensity, higher = more binding, comparable within an allelic series)
CGTTAAAG | 11.4 upbm affinity estimate (log intensity, higher = more binding, comparable within an allelic series)
AGTATTAT | 11.6 upbm affinity estimate (log intensity, higher = more binding, comparable within an allelic series)
ATTGTATG | 11 upbm affinity estimate (log intensity, higher = more binding, comparable within an allelic series)
AGGACGTG | 9.75 upbm affinity estimate (log intensity, higher = more binding, comparable within an allelic series)
CACCATTA | 11.9 upbm affinity estimate (log intensity, higher = more binding, comparable within an allelic series)
AGCCGACC | 9.71 upbm affinity estimate (log intensity, higher = more binding, comparable within an allelic series)
TTATACAA | 11.1 upbm affinity estimate (log intensity, higher = more binding, comparable within an allelic series)
AGGGACCC | 9.44 upbm affinity estimate (log intensity, higher = more binding, comparable within an allelic series)
AGACCAGG | 9.68 upbm affinity estimate (log intensity, higher = more binding, comparable within an allelic series)
AGGCTCCC | 9.56 upbm affinity estimate (log intensity, higher = more binding, comparable within an allelic series)
TTCATAAA | 11.7 upbm affinity estimate (log intensity, higher = more binding, comparable within an allelic series)
GGGGGGCA | 9.53 upbm affinity estimate (log intensity, higher = more binding, comparable within an allelic series)
CGGTGCCA | 9.52 upbm affinity estimate (log intensity, higher = more binding, comparable within an allelic series)
GGGCCCCC | 9.62 upbm affinity estimate (log intensity, higher = more binding, comparable within an allelic series)
ATCTACTA | 10.7 upbm affinity estimate (log intensity, higher = more binding, comparable within an allelic series)
ATATGAAA | 11.3 upbm affinity estimate (log intensity, higher = more binding, comparable within an allelic series)
CCTAGACG | 9.86 upbm affinity estimate (log intensity, higher = more binding, comparable within an allelic series)
CCTCCAGG | 9.47 upbm affinity estimate (log intensity, higher = more binding, comparable within an allelic series)
CCGTTATA | 11.3 upbm affinity estimate (log intensity, higher = more binding, comparable within an allelic series)
